The other results are listed elsewhere or left out. Entries that show only a call come without a potency. Records with an inconclusive call do not appear. Activity calls are given as the source filed them. The call rests on the fitted dose curve; in most records, active means well fitted inhibition curve with a large enough effect; inconclusive means small, poorly fitted or top-dose-only effect; inactive means no such curve, though single readings can be large or run the other way.

Chain of Peroxisomal multifunctional enzyme type 2 (Homo sapiens) (P51659 whole entry, looked up): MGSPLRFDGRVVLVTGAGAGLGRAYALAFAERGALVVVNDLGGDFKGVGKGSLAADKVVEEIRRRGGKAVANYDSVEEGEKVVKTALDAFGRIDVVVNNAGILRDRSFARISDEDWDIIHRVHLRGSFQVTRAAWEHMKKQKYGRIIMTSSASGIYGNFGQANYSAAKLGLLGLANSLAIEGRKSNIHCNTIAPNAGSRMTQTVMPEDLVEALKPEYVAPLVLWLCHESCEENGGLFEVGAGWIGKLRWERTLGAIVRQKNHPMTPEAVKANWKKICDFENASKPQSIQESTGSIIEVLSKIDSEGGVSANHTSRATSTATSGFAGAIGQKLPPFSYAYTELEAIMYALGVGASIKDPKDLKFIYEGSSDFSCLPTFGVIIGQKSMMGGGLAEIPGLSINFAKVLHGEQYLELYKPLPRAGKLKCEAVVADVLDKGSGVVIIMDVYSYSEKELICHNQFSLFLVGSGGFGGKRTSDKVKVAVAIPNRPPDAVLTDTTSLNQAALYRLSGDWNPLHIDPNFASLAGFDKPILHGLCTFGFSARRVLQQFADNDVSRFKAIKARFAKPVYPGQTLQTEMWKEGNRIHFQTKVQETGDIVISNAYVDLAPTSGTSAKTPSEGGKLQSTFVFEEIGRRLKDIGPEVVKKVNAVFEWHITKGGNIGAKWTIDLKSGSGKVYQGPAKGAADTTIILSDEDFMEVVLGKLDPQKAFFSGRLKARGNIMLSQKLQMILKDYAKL

The test addresses Peroxisomal multifunctional enzyme type 2 (Homo sapiens) (UniProt P51659). Briefly: Extended Characterization of HPGD Inhibitors: Counterscreen Against HSD17b4. The note with it: purified HSD17B4, estradiol/NAD+, NADH fluorescence; series mostly up to 57.1 µM. An excerpt: The central role of HPGD is to inactivate prostaglandins such as prostaglandin E2 (PGE2) or prostaglandin D2 (PGD2). These prostaglandins are involved in a number of processes, including inflammation, differentiation, and cellular signaling, which makes HPGD an important target for pharmacological intervention. The […] enzyme 17b-hydroxysteroid dehydrogenase […] (HSD17b4 catalyzes the NAD+-dependent oxidation of a variety of substrates including acyl-CoAs, androgens and neurosteroids, as well as bile acids. HSD17b4 activity was screened by utilizing an electron donor (estradiol) and NAD+ as an electron acceptor/cofactor. An increase in the fluorescence intensity due to conversion of NAD+ to NADH was used to measure the enzyme activity.. NIH Chemical Genomics Center [NCGC] NIH Molecular Libraries Probe Centers Network [MLPCN] MLPCN Grant: MH084681 Assay Submitter (PI): Structural Genomics Consortium
3 uL of enzyme (final concentration 100 nM) or buffer were dispensed into a 1,536-well solid-bottom black plate (Greiner Bio One, Monroe, NC) followed by pin-tool transfer (23 nL) of compound (final concentration range 324 pM to 57.2 uM) and control (CID-24867619, final concentration range 5.23 nM to 11.4 uM). Samples were incubated (RT, protected from light) for 15 minutes followed by a 1 uL substrate addition of NAD+ and Estradiol (final concentrations of 1 mM and 50 uM, respectively, in 15% DMSO). Plates were centrifuged at 1,000 rpm for 15 seconds, then read immediately on a ViewLux High-throughput CCD imager (Perkin-Elmer) equipped with standard UV fluorescence optics (340 nm excitation, 450 nm emission), incubated for 1 hour (RT, protected from light) followed by a second read. Data were normalized ([…]) against no-enzyme (positive) and enzyme-containing (neutral) wells.
In general terms: The purpose of a counterscreen is to sort out artefacts and off-target activity.
For `Cc1cc(C)nc(NC(=S)N2CCN(c3cccc(C#N)c3)CC2)c1`, the Potency result is “inactive”.
Turning to `Cc1cc(C)nc(NC(=S)N2CCN(c3ccc4nonc4c3)CC2)c1`, the Potency entry was “inactive”.
As for `Cc1cc(-c2nnc3n2CCCCC3)c(C)n1-c1cccc(Cl)c1`, the Potency result was “inactive”.
As for `COc1ccnc(NC(=S)N2CCN(c3ncc(C(F)(F)F)cc3Cl)CC2)c1`, the Potency result was “inactive”.
For `Cc1cc(C)nc(NC(=S)N2CCN(c3ccc(Cl)cc3C(F)(F)F)CC2)c1`, the Potency was 24.1 µM (active).
In the case of `COc1cccc(NC(=S)N2CCN(c3ccc(Cl)cc3Cl)CC2)n1`, the Potency result was “inactive”.
For `COc1cccc(NC(=S)N2CCN(c3ccccc3C(F)(F)F)CC2)n1` the value was “inactive”; for `FC(F)(F)c1cccc(N2CCN(C(=S)Nc3ccncc3)CC2)c1`, “inactive”.

Values taken from PubChem BioAssay AID743187 (National Center for Advancing Translational Sciences (NCATS), 2013).
